Results taken from the supplement of paper PMC6555819.

These sequences were tested on RARa:RXR (NR concentration 270 nM, RXRa partner concentration 90 nM) (assay: PBM binding z-score (relative to random genomic background probes); higher = stronger binding; sequences stand for … in GC…GCGATTGACAGCGTAGAATGAAGG).
In short: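 The probes on custom Agilent 4×180K protein-binding microarrays were double-stranded, with 34-nt variable regions bearing direct-repeat seeds, single-nucleotide variants, half-site ablations and random human genomic background sequences. Incubation lasted 1 h with ligand-free nuclear receptor dimers in PBS pH 7.4, 2% milk, 0.02% Triton X-100, 1 mM DTT, 0.2 mg/mL BSA and 0.4 mg/ml salmon testes DNA. Antibodies against each partner (one per run) detected bound dimers, and fluorescence scans were regression-normalized. Binding z-scores take the random background probes as reference.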

Sequence | PBM binding z-score
CTACCAAGGTGAACAAGGTCGTTGACTACTATTC | 2.61
GCTAGCTGGTCAGTAAAAGGTCACACACCGGTCG | 6.16
AGTCAAAGTTCACTAGGTAACGTCAGATTCAGCT | 3.22
CTCGAAAGGTAGGTTGAGGTGAGTATACGGATAA | 0.461
TCATATAGGTAAATGCGAGGTGAAAGTCCGATCT | 1.67
TAGCCTAGGGCATTGGGCCAGTATAGTACGCATC | -0.444
ATCTCTAGGTAAAGTTCAGTAAAAGATCGATAGA | 1.42
CAGCCTAGGTCAGGGCTAGTATAGGAGGAACGTT | 1.08
CAGACTAGGTCAGGGCCAGTATAGGAGGAACGTT | 0.723
CCTCGGAGGACAGAAGGTCAGAGTTGTCCGCTTT | 2
CTCGAAAGGTCGGTTGAGGTGAGTATCCGGATAA | 2.21
ATCGAAAGGTCGAGGTGAGTATAGAGAAAGGGAA | 3.37
AATACAGGGTCATCGTAGGCCAAAGTACGCACAG | 5.27
CGTCCAAGCTCAATGCTAGGTCAGTGAAAGCATT | 0.319
ATCTCTAGGTAAAGATAGTTCAGTGACTGCAAAT | 0.54
TCTATTAGTTGAAGGGCAACCGGCGAGTCCGTTT | 0.455
CTCGAAACGTCGGTTGAGGTGAGTATACGGATAA | 0.752
ACTAGCAGGCCAAGGGACACTCAAGATTAGTCCG | -0.78
TTACCAAGGTTAAGGTCGTTGATCCCTCTGTAGA | 3.04
GCTGCTAGGTCAGGTTGGACAGCTAACGGGTACG | 0.436
GCTATTCGTTGAAAGGGCAACCGAATGATTCTCG | 0.689
CAAACTAGGTCAAAGGTCAATGTCGAGCCAACCA | 8.9
